Test results from PubChem BioAssay (Tox21).
Values without a mark were called inactive. Where a call stands in place of a potency, no number is given. The source made the active and inactive calls. The call rests on the fitted dose curve; in most records, active means well fitted curve in the direction sought with a large enough effect in the repeat runs; inconclusive means weak or mixed curves; inactive means flat fitted curve, though single readings scatter.

assay: qHTS assay to test for compound auto fluorescence at 535 nm (green) in HepG2 cell free culture (AID 720686); conditions: Cell-free medium, green autofluorescence 485/535 nm; series mostly up to 91.3 µM
Description: U.S. Tox21 Program National Center for Advancing Translational Sciences [NCATS] NIH Chemical Genomics Center [NCGC] U.S. Environmental Protection Agency [EPA] National Institutes of Environmental Health Sciences [NIEHS] National Toxicology Program [NTP] U.S. Food and Drug Administration [FDA] Tox21 Assay Overview: Compound auto fluorescence often interferes with screening of the compound library against various biological targets and signaling pathways. Some of these compounds may have fluorophoric properties. Such properties may interfere with the assay outputs resulting in false positives and/or negatives. To decrease such complications and ensure the compound activities are relevant in terms of biological response, the Tox21 10K compound library was screened for auto fluorescence. From the fluorophores used as reporter signals in our screening assays, the auto fluorescence equivalencies of compounds against three fluorophores have been evaluated: Triamterene, Fluorescein and Rose Bengal sodium for blue, green and red fluorescence, respectively. The fluorescence intensities were measured using Excitation/Emission wavelengths at 405/460nm, 485/535nm and 540/590nm for blue, green and red labels, respectively. This assay includes the green fluorescence data.
Tox21 Assay Protocol Summary: 5 uL of culture medium (MEM containing 10% FBS) per well was dispensed into black wall/clear bottom 1536-well plates using a Multidrop Combi Dispenser (ThermoFisher Scientific, Waltham, MA). After 23 nL compound or DMSO vehicle was transferred into assay plate by a pintool work station (Kalypsys, San Diego, CA), fluorescence intensities in the assay plates were measured by an Envision (PerkinElmer, Shelton, CT) plate reader using three labels for measuring blue, green and red fluorescence at […] 460, 535 and 590nm respectively.
Potency means the concentration at half of the fitted maximal effect; tags describe the fitted curve by direction and shape or compound fluorescence and quenching.

| Compound | Potency | fluorescence, % of fluorescein control |
| --- | --- | --- |
| C=CC(=O)OCCOCC(CC)(COCCOC(=O)C=C)COCCOC(=O)C=C | inactive |  |
| Cc1ccc(N)cc1O | inactive |  |
| S=P(N1CC1)(N1CC1)N1CC1 | inactive |  |
| CCCCN(CCCC)CCC(O)c1cc2c(Cl)cc(Cl)cc2c2cc(C(F)(F)F)ccc12 (stereo not given) |  | -0.0465% [at 18.6 µM] |
| Oc1ccc(-c2ccc(O)cc2)cc1 | inactive |  |
| COC(=O)C1=C(C)NC(C)=C(C(=O)OCCCN2CCC(c3ccccc3)(c3ccccc3)CC2)C1c1cccc([N+](=O)[O-])c1 (stereo not given) | inactive |  |
| CN(Cc1cc(Br)cc(Br)c1N)C1CCCCC1 | inactive |  |
| CCC(C)c1cc([N+](=O)[O-])cc([N+](=O)[O-])c1OC(=O)OC(C)C (stereo not given) | inactive |  |
| CN1[C@@H]2CC[C@@H]1CC(OC(=O)C(CO)c1ccccc1)C2 (stereo not given in full) | inactive |  |
| CN(C)c1ccc(N=Nc2ccccc2C(=O)O)cc1 | inactive |  |
| CO[C@H]1C=CO[C@@]2(C)Oc3c(C)c(O)c4c(O)c(cc(O)c4c3C2=O)NC(=O)/C(C)=C\C=C/[C@H](C)[C@H](O)[C@@H](C)[C@@H](O)[C@@H](C)[C@H](OC(C)=O)[C@@H]1C | inactive |  |
| O=C(Oc1ccccc1)c1cccc(C(=O)Oc2ccccc2)c1 | inactive |  |
| CCCCCCCCCC(=O)N(C)C | inactive |  |
| CC(=O)Nc1ccc(O)cc1 | inactive |  |
| COc1cc(C(=O)NS(=O)(=O)c2ccccc2C)ccc1Cc1cn(C)c2ccc(NC(=O)OC3CCCC3)cc12 | inactive |  |
| Cc1c(-c2ccc(O)cc2)n(Cc2ccc(OCCN3CCCCCC3)cc2)c2ccc(O)cc12 | inactive |  |
| C[n+]1c2cc(N)ccc2cc2ccc(N)cc21 (tested in a mixture with another compound) | 12.6 µM [fluorescent] (active) |  |
| O=C(O)CCn1c2c(c3ccccc31)C[C@H](NS(=O)(=O)c1ccc(F)cc1)CC2 | inactive |  |
| O=C(O)CC(=O)O | inactive |  |
| COC(=O)CC(C)CCC=C(C)C (stereo not given) | inactive |  |

| Compound | Potency | fluorescence, % of fluorescein control |
| --- | --- | --- |
| C=CC(=O)OCC(O)COc1ccccc1 (stereo not given) | inactive |  |
| Oc1ccc(-c2ccccc2)c(Cl)c1 | inactive |  |
| CC1=C(/C=C/C(C)=C/C=C/C(C)=C/C(=O)Nc2ccc(O)cc2)C(C)(C)CCC1 | inactive |  |
| O=C1OC(OC(=O)c2cccnc2Nc2cccc(C(F)(F)F)c2)c2ccccc21 (stereo not given) | inactive |  |
| CCc1ccc(O)c(C(C)(C)C)c1 | inactive |  |
| CC1=C(/C=C/C(C)=C/C=C/C(C)=C\C=O)C(C)(C)CCC1 | inactive |  |
| COc1ccccc1OCCNCC(O)COc1cccc2[nH]c3ccccc3c12 (stereo not given) | inactive |  |
| CCNc1nc(NC(C)CC)nc(OC)n1 (stereo not given) | inactive |  |
| C=C(C)C(=O)OCCC[Si](Cl)(Cl)Cl | inactive |  |
| O=C(Nc1ccc(Cl)c(Cl)c1)c1cc(Cl)cc(Cl)c1O | inactive |  |
| CCCCCCCCCCCC(=O)N(CC)CC | inactive |  |
| SCCCCCCCCS | inactive |  |
| CCCN(CCc1cccs1)[C@H]1CCc2c(O)cccc2C1 | inactive |  |
| CCc1cccc(C)c1 | inactive |  |
| CCN(CC)CCSC(=O)C(c1ccccc1)c1ccccc1 | inactive |  |
| c1ccc(Sc2ccccc2)cc1 | inactive |  |
| CCCCOC(=O)C(C)CC (stereo not given) | inactive |  |
| CCCCCCCCCCCCCCNCCO | inactive |  |
| Cc1nc(Nc2ncc(C(=O)Nc3c(C)cccc3Cl)s2)cc(N2CCN(CCO)CC2)n1 | inactive |  |
| CCN(CC)CCNc1ccc(CO)c2sc3ccccc3c(=O)c12 | inactive |  |
